Source: PubChem BioAssay AID720582 (The Scripps Research Institute Molecular Screening Center, 2013)
Hit rate of the full screen: of about 370,000 compounds, about 2,300 (0.62%) were called active. This excerpt belongs to a sample that is enriched for actives. Values without a mark were called inactive.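 The calls were made as follows: active = inhibition above a per-campaign cutoff equal to the mean of compounds falling between control-based bounds plus 3 SD (cut at about 20% in these data); inactive = the rest.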

target: Disintegrin and metalloproteinase domain-containing protein 10 (Homo sapiens) (UniProt O14672); assay: blockers of ADAM10 peptide cleavage – biochemical, QFRET, HTS, primary screen (AID 720582); details: recombinant ADAM10, EDANS/DABCYL FRET peptide cleavage, 3 h; at 7 µM; stronger effect = higher value;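 also: 0% = DMSO wells while the 100% control is not disclosed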
Sequence (O14672 214-748 limits assumed): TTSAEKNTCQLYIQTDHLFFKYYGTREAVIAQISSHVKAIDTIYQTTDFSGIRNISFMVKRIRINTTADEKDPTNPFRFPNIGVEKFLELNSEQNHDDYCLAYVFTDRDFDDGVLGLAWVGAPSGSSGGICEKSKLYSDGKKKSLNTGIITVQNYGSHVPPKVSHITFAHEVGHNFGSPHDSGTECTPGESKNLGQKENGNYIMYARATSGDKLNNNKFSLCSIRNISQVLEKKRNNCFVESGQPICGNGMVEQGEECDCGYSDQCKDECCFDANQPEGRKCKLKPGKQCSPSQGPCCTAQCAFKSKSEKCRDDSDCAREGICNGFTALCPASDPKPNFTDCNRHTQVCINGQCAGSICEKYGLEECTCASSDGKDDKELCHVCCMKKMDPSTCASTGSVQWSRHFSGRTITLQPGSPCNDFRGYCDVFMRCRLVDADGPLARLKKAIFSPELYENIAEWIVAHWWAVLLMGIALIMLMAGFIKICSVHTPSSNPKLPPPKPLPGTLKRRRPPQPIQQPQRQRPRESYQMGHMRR

Row | Structure (SMILES) | inhibition
1 | O=C1CC[C@@H](COc2ccc3[nH]cc(-c4ccccc4)c3c2-c2ccccc2)N1 | -16.4%
2 | C=CCN1C(=O)[C@H](CC(=O)NCCCN2CCCC2=O)[C@@]2(C(=O)OCC)CCCC=C12 | -5.84%
3 | Cc1ccc(OCC(=O)Nc2ccc(C(=O)O)cc2NC(=O)COc2ccc(C)c(C)c2)cc1C | -2.89%
4 | CCCCN1CCN(C(=O)c2ccc3c(c2)NC(=O)C(C)(C)O3)CC1 | 2.07%
5 | Cc1ccc(S(=O)(=O)N2C[C@]3(O)C[C@@H]4C(=O)N(c5ccccc5)C(=O)[C@@H]4C[C@]3(OC(=O)NC3CC3)C2)cc1 | -2.91%
6 | Cc1ccc(C)c(NC(=S)NNC(=O)c2csc(C)c2)c1 | 24.9% (active)
7 | Cn1c(CNc2nc(-c3ccccc3)cs2)nnc1SCC(=O)c1ccccc1 | 35% (active)
8 | COc1ccc(S(=O)(=O)N2CCN(C(C)C(=O)Nc3ccc(C(C)C)cc3)CC2)cc1 (stereo not given) | 26.6% (active)
9 | CC(C)(C)OC(=O)NCCCCCNC(=O)c1[nH]cnc1C(=O)Nc1nccs1 | -0.11%
10 | O=C(c1ccncc1)N1CC[C@H]2[C@H](CCCN2Cc2ccc(F)cc2)C1 | -25.2%
11 | C=C(C)COc1ccc(-c2n[nH]c(C)c2-c2ccccc2)c(O)c1 | 23.7% (active)
12 | COc1cc(/C=C2/SC(=S)N(Cc3ccccc3)C2=O)cc(OC)c1O | 20.6% (active)
13 | COc1cc(Cl)cc(C2NC(=O)NC(C)=C2C(=O)NCc2ccccc2)c1O (stereo not given) | -4.94%
14 | CCOC(=O)c1csc(NC(=O)Nc2cccc(OC)c2)n1 | 0.5%
15 | O=C1C(=O)N(Cc2ccc(-c3ccsc3)cc2)c2ccc(OC(F)(F)F)cc21 | 3.17%
16 | CCC(C(=O)Nc1ccc(C(C)C)cc1)c1ccccc1 (stereo not given) | 5.96%
17 | O=S(=O)(c1ccc(Br)cc1)c1nc(-c2ccccc2)oc1NCc1cccnc1 | 4.12%
18 | Cc1ccc(N(CC(=O)Nc2cc(C)cc(C)c2)S(=O)(=O)c2cccc3nonc23)cc1 | 14.3%
19 | COc1cccc(CNC(=O)CNS(=O)(=O)c2ccc3nc(C)sc3c2)c1OC | 4.07%
20 | Cc1ccc(S(=O)(=O)N2CCC(N3CCCCCC3)CC2)cc1 | 3.62%
21 | CCOC(=O)[C@@]12CN(C(=O)OC(C)(C)C)CC=C1N(Cc1ccc(OC)cc1)C(=O)[C@H]2CC(=O)NCc1ccc(OC)c(OC)c1 | 1.76%
22 | COc1cc(/C=N/O)cc(Br)c1OS(=O)(=O)c1ccc(C)cc1 | 21.9% (active)
23 | CC12C(=O)N(c3ccccc3)C(=O)C1C(c1ccccc1)N1CCCN12 (stereo not given) | -2%
24 | Oc1ccc(/C=C/c2c(F)cccc2F)c2cccnc12 | 5.02%
25 | COc1cccc(CSc2nnc(-c3cccnc3)n2Cc2ccccc2)c1 | -11.6%
26 | COc1ccccc1C(=O)CSc1nnc(-c2ccccn2)n1-c1ccccc1 | -1.9%
27 | COC(=O)C1CN(CC(C)C)CCS(=O)(=O)N1Cc1ccc(C)cc1 (stereo not given) | -14.6%

Row | Structure (SMILES) | inhibition
28 | C=CCC[C@H](Cc1ccc(F)cc1)C(=O)OC[C@@H](Cc1c[nH]c2ccccc12)NC(=O)[C@H](CC=C)CC(=O)N[C@H](CO)Cc1ccccc1 | 0.78%
29 | COc1ccc(CCNC(=O)CSc2nc3c([nH]2)c(=O)n(C)c(=O)n3C)cc1 | -8.76%
30 | O=C(Nc1cc(Cl)cc(Cl)c1)OCCN1CCCC12CCC(c1ccccc1)CC2 (stereo not given) | 4.69%
31 | CCCCC(=O)N[C@@H]1CC[C@@]23CCCN2C(=O)CCC[C@H]3[C@H]1C | -8.02%
32 | CC(CCN1CCC(C(O)(c2ccccc2)c2ccccc2)CC1)Oc1ccc([N+](=O)[O-])cc1Cl (stereo not given) | 14.3%
33 | COc1ccc([C@H]2CC(=O)C=C(c3ccc(OC(F)(F)F)cc3)C2)cc1OC | 21% (active)
34 | O=S1(=O)c2c(NCc3ccco3)cccc2Oc2ccccc2CN1Cc1cn(Cc2cccc(C(F)(F)F)c2)nn1 | -9.48%
35 | CC1=C(C(=O)N2CCOCC2)CC(CC(=O)NCc2cccs2)C(=O)N1CCCN1CCCC1=O (stereo not given) | -13.7%
36 | CCN(CC)c1ccc(/C=N/NC(=O)CNC(=O)c2cccs2)cc1 | -246%
37 | NS(=O)(=O)c1ccc(NC(=S)NC(=O)c2cccnc2)cc1 | -8.74%
38 | COc1ccc([C@H]2CC(=O)C=C(c3ccc(CO)cc3)C2)cc1 | -0.95%
39 | O=C(CC1SC(=Nc2ccccc2)N(Cc2ccccn2)C1=O)Nc1cccc(Cl)c1 (stereo not given) | 21.2% (active)
40 | Cc1ccc(NS(=O)(=O)c2ccc(C)c(NC(=O)COc3ccc4ccccc4c3)c2)c(C)c1 | 21.2% (active)
41 | COc1ccc(C(=O)COC(=O)c2c(C)noc2C)cc1Cl | 3.87%
42 | COc1cccc(CNC(C)C(=O)Nc2ccc(S(=O)(=O)N3CCCC3)cc2)c1 (stereo not given) | -0.95%
43 | NS(=O)(=O)c1ccc(NC(=O)COC(=O)C2(c3ccc(F)cc3)CCCC2)cc1 | 13%
44 | COc1cccc(NC(=O)C/C(C)=N/NC(=O)C2CCCCC2)c1 | 15.3%
45 | CC1(C(=O)NCc2ccc3c(c2)OCO3)CCN1C(=O)Cc1cccc2ccccc12 (stereo not given) | -4.08%
46 | C#CCN([C@H](C(=O)OC)C(C)CC)S(=O)(=O)c1ccccc1Br (stereo not given in full) | 5.73%
47 | O=C(CCNS(=O)(=O)c1ccccc1C(F)(F)F)NCc1ccc2c(c1)OCO2 | 4.73%
48 | Cc1ccc(-n2c(SCC(=O)Nc3cccc4ccccc34)nnc2-c2ccco2)cc1 | 9.63%
49 | Cc1cc(C(=O)NNC(=S)NC(C)c2ccccc2)cs1 (stereo not given) | 9.44%
50 | CCOc1cc(NC(=O)c2ccccc2C(=O)O)c(OCC)cc1NC(=O)c1ccccc1F | 26.7% (active)
51 | C=C(C)C1CC23C(=O)C4(C(=O)c5ccccc5)C[C@@]5(C)CCC(CC2C1(C)C)(C4=O)C35OC (stereo not given in full) | -9.26%
52 | Cc1cccc(NC(=O)C[C@H]2CC[C@H]3[C@@H](COc4ccc(NC(=O)Nc5ccccc5)cc4C(=O)N3C)O2)c1 | 5.56%
53 | Cc1ccc(-c2nnc(SCC(=O)Nc3ccc(Oc4ccccc4)cc3)n2Cc2ccco2)cc1 | 17.8%
54 | O=C(NCCCc1ccccc1)[C@H](Cc1ccccc1)NC1(C(=O)NCCc2c[nH]c3ccccc23)CCC1 | 10.8%

Row | Structure (SMILES) | inhibition
55 | CCN1C(=O)[C@H]2[C@@H](c3ccc(C(F)(F)F)cc3)N[C@]3(CCCN(Cc4ccc(Br)cc4)C3=O)[C@H]2C1=O | 2.63%
56 | COc1ccc(C(=O)NN2C(=O)C3C(c4ccccc4)C=CC(c4ccccc4)C3C2=O)cc1 (stereo not given) | 24.9% (active)
57 | C=CCN1C(C(=O)OC)CN(Cc2cn(Cc3ccccc3)nn2)CCS1(=O)=O (stereo not given) | 2.91%
58 | CCOC(=O)[C@@]12CCC3=C1N(CCC3)C(=O)[C@H](CC(=O)N1CCN(C(=O)c3ccco3)CC1)C2 | 0.02%
59 | O=C(O)COc1ccc(/C=N/O)cc1Br | 3.83%
60 | COc1ccc(C(CCN(Cc2ccc(OC)c(OC)c2)C(=O)CCl)c2ccccc2)cc1 (stereo not given) | 28% (active)
61 | Cc1ccc(C)c(NS(=O)(=O)c2ccc(OCC(=O)NCc3cccnc3)cc2)c1 | 5.13%
62 | C[C@H](NC(=O)c1nc[nH]c1C(=O)NCC(=O)OC(C)(C)C)c1ccccc1 | 4.61%
63 | O=C(CSc1nc2ccccc2n1Cc1ccccc1)NNC(=S)Nc1ccccc1 | 12.5%
64 | O=S(=O)(c1cccc(S(=O)(=O)N2CCC(n3nnc4ccccc43)CC2)c1)N1CCCCC1 | 20.5% (active)
65 | CCCC(O)(CCC)C(=O)NN(C(=O)CCl)c1cccc(C)c1 | -8.56%
66 | C[C@H](C(=O)N(C)c1ccccc1)[C@@H](O)c1ccc2ccccc2c1 | -0.77%
67 | Cc1ccc(-n2c(SCC(=O)Nc3cccc4ccccc34)nnc2-c2ccccn2)cc1 | -6.55%
68 | CN(C)CC(=O)N[C@@H]1C[C@@H]2O[C@H](CO)CC[C@@H]2O[C@@H]1CCc1ccc(C#Cc2ccccc2)cc1 | 7.99%
69 | O=C(NN1C(=O)C2C3C=CC(O3)C2C1=O)c1ccccc1 (stereo not given) | 1.76%
70 | O=C(Cc1ccc(Cl)c(Cl)c1)Nc1ccc(SC(F)F)cc1 | 24.6% (active)
71 | CCCCNC(=O)C[C@@H]1C(=O)N(CCc2ccc(Cl)cc2)C2=CCCC[C@]21C(=O)OCC | 1.59%
72 | COc1ccc(-n2c(SCC(=O)Nc3ccc(C)c(Cl)c3)nc3ccccc3c2=O)cc1 | -4.98%
73 | COc1cc(C2C(C(=O)c3ccco3)=C(O)C(=O)N2c2cc(C)on2)ccc1OCc1ccccc1 (stereo not given) | -2.12%
74 | COc1ccc(Cl)cc1NC(=O)CN(C)C(=O)c1ccc2n[nH]nc2c1 | -4.74%
75 | CC(NC(=O)COc1ccccc1)C(=O)NC1=NCCS1 (stereo not given) | -1.01%
76 | COc1ccc(N2C(=O)C(CC(=O)Nc3ccccc3)N(Cc3ccc(OC)c(OC)c3)C2=O)cc1 (stereo not given) | 0.53%
77 | S=c1[nH]cc(-c2ccc(Cl)cc2)n1-c1ccccc1 | 22.5% (active)
78 | Cc1cc(Nc2ccccc2)n(C(=O)c2ccc(N)cc2)n1 | 21.3% (active)
79 | O=C(CCCCCN1C(=O)C2C3C=CC(C3)C2C1=O)Nc1ccccc1 (stereo not given) | 1.21%
80 | CN1[C@H](Cc2ccccc2)COc2cccc(N3CCSCC3)c2S1(=O)=O | -1.57%
